High-throughput results as filed in PubChem.
Nrf2 block: Nrf2 qHTS screen for inhibitors | Potency, µM (series often up to 46 µM), for the others: top-dose activity change, negative = inhibition, usual class: inhibitors | hit rate 2.1% among 360,000 | A549 ARE-Fluc reporter, luciferase luminescence, 18-24 h; note: potency is the fitted concentration of half-maximal effect; % is set by controls: 0 for no effect and ±100 for the full control effect; nearly all actives have a fitted effect of over 60% in size
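A549 ARE_Fluc cells, 5000/well, 5% FBS OPTI-MEM; compounds in dose-response, 18-24 h at 37 °C/5% CO2; CellTiter-Fluor viability read (Ex 405/Em 525), then BugLite luciferase luminescence = Nrf2 activity.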
A549 viability: Nrf2 qHTS screen for inhibitors: counterscreen for cytotoxicity. hit rate 0.16% among 390,000. AID 504648, 2011. A549 ARE-Fluc cells, CellTiter-Fluor viability, 18-24 h. Potency, µM (series often up to 46 µM), inactives show at the top dose activity change, negative = cytotoxicity, most hits filed as inhibitors; note: potency is the fitted concentration of half-maximal effect; % is set by controls: 0 for no effect and ±100 for the full control effect
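Cytotoxicity counterscreen: CellTiter-Fluor fluorescence was measured in A549 ARE_Fluc cells after 18-24 h of compound exposure in a concentration series. The subsequent BugLite luminescent read reports ARE-luciferase activity.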
ClpP mod: qHTS Assay for Activators of ClpP | purified B. subtilis ClpP, FRET peptide cleavage, 20 min | Potency, µM (highest dose often 57.5 µM), inactives show at the highest dose activity change, negative = active | hit rate 1.9% among 340,000 | AID 651965, 2013; active = well fitted falling curve with a large enough effect; inconclusive = small, poorly fitted or top-dose-only effect; inactive = no such curve, though single readings can be large or run the other way; note: potency is the fitted concentration of half-maximal effect; the source files actives as falling curves though it sought activators and does not explain the sign; nearly all actives have a fitted effect of over 65% in size
Target sequence (P80244 whole entry, looked up): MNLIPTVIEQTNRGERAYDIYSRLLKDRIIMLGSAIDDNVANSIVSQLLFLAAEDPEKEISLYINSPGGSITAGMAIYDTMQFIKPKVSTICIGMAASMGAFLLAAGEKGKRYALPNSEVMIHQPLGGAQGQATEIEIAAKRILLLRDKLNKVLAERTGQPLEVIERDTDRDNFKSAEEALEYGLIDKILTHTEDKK
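FRET quenching reversal measured ClpP activation: 10 microg/mL B. subtilis ClpP at pH 8 with the FRET-FV decapeptide, read at 430 nm after 320 nm excitation. The 20-min minus 0-min signal was scaled between DMSO/no-enzyme wells and ADEP (5.8 microM final).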
TCR act: Activators of T cell receptors: qHTS campaign; primary human leukocytes, anti-CD3, IL-2 HTRF, 48 h; Potency, µM (titrated, usually from 9.22 µM), inactives show at the top dose activation of IL-2 secretion, hits mostly activators; 330,000 tested, under 10 active; note: % of control where 0% means no effect
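Primary human leukocytes incubated 48 hr with anti-CD3 beads plus compound, without co-stimulation. Secreted IL-2 measured by HTRF (europium cryptate/d2 anti-IL-2 pair, 320 nm excitation, 665 nm emission).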
Nrf2 ARE act: qHTS of Nrf2 Activators. AREc32 ARE-luciferase reporter (MCF7-derived line), luminescence, 24 h. Potency, µM (titrated, usually from 46.1 µM), for inactives: at the highest dose activation, usual class: activators. hit rate 0.31% among 410,000; note: potency is the fitted concentration of half-maximal effect; % of control where 0% means no effect; nearly all actives have a fitted effect of over 65% in size
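Each well held 1000 AREc32 cells, which were incubated with compound for 24 hr at 37 deg C after overnight attachment, and ARE reporter activity was quantified by firefly luciferase luminescence.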
miR-21 act: qHTS Assay for Modulators of miRNAs and/orActivators of miR-21. HeLa miR-21 FLuc reporter, luciferase, 48 h. 340,000 tested, under 10 active. AID 2288, 2010. Potency, µM (series often up to 38.3 µM), without a hit: top-dose activity change, positive = activation, actives largely listed as activators;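 note: % of control where 0% means no effect; miR-21 action dims this reporter so a rising signal means less miR-21 action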
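Using DMEM plus 10% FBS, HeLa miR-21-FLuc cells are incubated with test compounds (final up to about 40uM) for 48 hours; firefly luciferase signal is then imaged following reagent-mediated lysis.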
* marks the source's active call; other numbers are inactive results; ? = inconclusive; . = not tested or not shown; [ ] = dose if it differs, or a comment. Hits are enriched below; roughly 3.7% of the tested compounds scored in any of these assays. Unless noted, calls come from the whole dose curve; as a rule, active = well fitted curve in the direction sought with a large enough effect; inconclusive = small, poorly fitted or top-dose-only effect, or another doubt; inactive = no such curve, though single readings can be large; an effect the other way counts as inactive or inconclusive.

SMILES | Nrf2 block | A549 viability | ClpP mod | TCR act | Nrf2 ARE act | miR-21 act
CCOC(=O)CNC(=O)Nc1ccccc1C(=O)OC | 1% | -3% | 28µM* | -10% | 0% | 3%
CCOC(=O)Nc1nnc(/C=C/c2ccc(OC)cc2)s1 | 25% | -4% | 13µM* | 2%[46.1 µM] | 5% | -39%
Cc1cc(=O)n2c(nc3ccccc32)[nH]1 | 18% | 0% | 14µM* | 1%[46.1 µM] | 0% | -20%
COc1cccc(-c2nn(C)c3sc(C(=O)Nc4ccc5c(c4)OCCO5)cc23)c1 | -24% | -25% | -24% | -3% | 8% | -9%
CCOC(=O)C(=CNc1nc(-c2ccccc2)c(C(=O)Nc2ccc(-c3ccccc3)cc2)s1)C(=O)OCC | 3% | -11% | 13µM* | 12% | 0% | -8%
CCc1nc(N2CCC(C)CC2)c2oc3ccccc3c2n1 | ? | -25% | 32µM* | 5% | -1% | -1%
C[C@H]1CN([C@@H](C)CO)C(=O)CCCn2cc(nn2)CO[C@@H]1CN(C)C(=O)CCC(F)(F)F | . | . | 1% | . | -1% | .
CCc1c(C)nc2ncnn2c1N1CCC(C(=O)NCc2cccs2)CC1 | 18µM* | -1% | 2% | 5% | 1% | -6%
CC(=O)C1CCC2C3CCC4=CC(=O)CCC4(C)C3(Br)C(=O)CC12C (stereo unspecified) | 1% | -4% | 1% | -1% | 1% | .
Cc1cn2c(=O)c(S(=O)(=O)NC(C)c3ccccc3)c(C)nc2s1 (stereo unspecified) | ? | 11% | 32µM* | . | -1% | -3%
CC(C)(C)c1ccc(C(=O)Nc2nnc(SCC(=O)NCC3CCCO3)s2)cc1 (stereo unspecified) | 10µM* | -10% | -2% | -6% | 0% | -31%
COC(=O)Cc1[nH]nc2c1C(C1C=CCCC1)C(C#N)=C(N)O2 (stereo unspecified) | -26% | -10% | 7.1µM* | 5% | 17% | -2%
CCOc1ccc(N2CC(NC(=O)CCc3ccccc3)CC2=O)cc1 (stereo unspecified) | . | 12% | -2% | . | 0% | -2%
Cc1nc(N2CCCCC2)c2c(C)c(C(=O)Nc3cccc(C(F)(F)F)c3)sc2n1 | 23µM* | -12% | 4% | -4% | -1% | -6%
Cc1cc2c(s1)c1cnn(Cc3c(F)ccc(Cl)c3F)c(=O)c1n2C | 7% | 3% | . | . | . | .
COc1ccc(OCCn2c(C)nc3ccccc32)cc1 | . | . | 2% | . | 3% | .
O=C(NC(=S)NCCN1CCOCC1)c1ccccc1Cl | -5% | 1% | -4% | -5% | 0% | -5%
O=C(C[N+]12CCCc3cccc(c31)CCC2)c1ccc(Cl)c2ccccc12 | . | . | -2% | . | . | .
COCCN1C(=O)c2[nH]nc(-c3ccccc3O)c2C1c1ccc(OCc2ccccc2)c(OC)c1 (stereo unspecified) | ? | -12% | -9% | . | -4% | 4%
Cc1ccc(NC(=O)COC(=O)c2ccccc2OCC(=O)Nc2ccc(Br)cc2)c(C)c1 | . | . | -3% | . | . | .
Cc1ccc(-c2nc(C=Nc3ccc(O)cc3)c(O)o2)cc1 | 16% | ? | -1% | -2% | 6.3µM* | 3%
COc1cccc(/C=C/c2ccccn2)c1O | 7% | 2% | -10% | -2% | 8.9µM* | -48%
O=C(NCc1cccnc1)c1nn(-c2ccccc2F)nc1CO | -5% | 0% | ? | . | 2% | 17%
CC(Oc1ccccc1)C(=O)N[C@@H]1C(=O)N2C(C(=O)OCC3CCCCC3)C(C)(C)S[C@H]12 (stereo partly specified) | . | . | -2% | . | . | .
COc1ccccc1Cc1c(-c2ccco2)nc2cc(C)c(Br)c(C)n12 | . | . | -4% | . | 11µM* | .
O=C(c1cccc(Cl)c1Cl)N(Cc1ccco1)Cc1cccs1 | -7% | -5% | -3% | . | . | .
Cc1ccccc1N1CCN(S(=O)(=O)c2nnc(NC(=O)c3ccc(C(C)C)cc3)s2)CC1 | ? | -2% | -15% | . | -1% | -29%
COc1nc(C)nc2c1sc1nc3c(cc12)COC(C)(C)C3 | ? | 2% | 28µM* | 0% | 0% | -47%
